Laboratory results from PubChem BioAssay (Tox21).
Inconclusive results are not listed. A number with no mark means an inactive call. Calls of active or inactive are those of the source. Calls follow the shape of the dose curve; as a rule, active = well fitted cell-killing curve with a large enough effect in the repeat runs; inconclusive = weak or mixed curves, or effect the other way; inactive = flat fitted curve, though single readings scatter.

experiment: cAMP Responsive Elements (CRE) small molecule agonists, cell-based qHTS assay: qHTS cell viability counter screen (AID 2060914); settings: CRE-bla HEK293T viability, CellTiter-Glo luminescence, 5 h; series mostly up to 92.4 µM; activity change, negative = cytotoxicity: at the top concentration;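 also: viability read after 3 h of compound exposure; nearly all actives have a fitted effect of over 50% in size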
Source text: National Center for Advancing Translational Sciences [NCATS]
Division of Preclinical Innovation [DPI]
U.S. Environmental Protection Agency [EPA]
National Institutes of Environmental Health Sciences [NIEHS]
National Toxicology Program [NTP]
U.S. Food and Drug Administration [FDA]
CREB (cyclic-AMP Responsive Element Binding Protein) is a cellular transcription factor. It binds to certain DNA sequences called cAMP Responsive Elements (CRE) and regulates the transcription of the genes. […] This cell line can be used to find agonists/antagonists of the cyclic AMP signaling pathway. The activation of the report gene under culture conditions can be detected by fluorescence intensity. This cell line has been used to screen the Tox21 10K compound library to identify agonists that induce oxidative stress. The cytotoxicity of the Tox21 compound library against the CRE-bla cell line was tested in parallel by measuring the cell viability using CellTiter-Glo assay (Promega, Madison, WI) in the same wells.
Tox21 Assay Protocol Summary:
CRE-bla Hek 293T cells were suspended in assay medium (DMEM containing 10% dialyzed FBS, 0.1 mM NEAA, 1 mM sodium pyruvate and 25 mM HEPES) and dispensed at 2,000 cells/5 uL /well into 1536-well black wall/clear bottom plates using a Multidrop Combi (ThermoFisher Scientific, Waltham, MA) dispenser. After the assay plates were incubated at 37 C/5% CO2 for 18 hrs, 23 nL of compounds dissolved in DMSO, positive controls or DMSO only was transferred to the assay plate by a pintool workstation (Kalypsys, San Diego, CA). After the plates were incubated at 37 C/5% CO2 for 3 hrs, 1 uL of LiveBLAzer B/G FRET substrate (Invitrogen, Carlsbad, CA) was added to each well using Bioraptr Flying Reagent Dispenser (FRD, Aurora Discovery, San Diego, CA). The plates were incubated at room temperature for 2 h, then fluorescence intensities were measured using an Envision plate reader (PerkinElmer, Shelton, CT) at Excitation 405nm, Emission 460nm and 530nm. The % activity was determined from the ratio of 460nm/530nm. For cell viability readout that measures cytotoxicity, 4 uL /well of CellTiter-Glo reagent was added into the assay plates using Bioraptr FRD. After 30 min incubation at room temperature, the luminescence intensity in the assay plates was measured using a ViewLux (PerkinElmer, Shelton, CT) plate reader.
% is scaled to controls: 0 for no effect and ±100 for the full control effect.

Compound | Potency | activity change, negative = cytotoxicity
CNC(=S)S | inactive | 
O=[N+]([O-])c1cccc2cccc([N+](=O)[O-])c12 |  | 9.44%
Cc1cccc(N)c1 | inactive | 
Fc1cccc(Cl)c1CCl |  | 10.3%
CC(=O)[C@H]1CC[C@H]2[C@@H]3CC[C@H]4C[C@H](O)CC[C@]4(C)[C@H]3C(=O)C[C@]12C |  | 1.92% [at 42.5 µM]
CC(C)(OO)c1ccccc1 |  | 1.37%
CCOC(=O)COc1cc(-c2nn(C)c(OC(F)F)c2Cl)c(F)cc1Cl |  | 5.28%
C=CC(=O)OC |  | 0.16%
II |  | -14.7%
Oc1cc(Cl)cc(Cl)c1 |  | -16.8%
CNC(C)Cc1ccccc1OC (stereo not given) |  | 5.66% [at 42.5 µM]
CN(C)c1ccc(N(C)C)cc1 |  | -13.2%
COC[C@@H](NC(C)=O)C(=O)NCc1ccccc1 |  | -25.1% [at 42.5 µM]
CCCCOCCOP(=O)(OCCOCCCC)OCCOCCCC | inactive | 
Brc1c(Br)c(Br)c(Br)c(Br)c1Br |  | 7.31% [at 8.39 µM]
C=CCC1=C(C)[C@@H](OC(=O)[C@@H]2[C@@H](C=C(C)C)C2(C)C)CC1=O |  | -13.2%
CC(=[OH+])/C=C(/C)[O-].CC(=[OH+])/C=C(\C)[O-].CC(=[OH+])/C=C(\C)[O-].[Fe] |  | 6.78%
O=[N+]([O-])c1cc([As](=O)(O)O)ccc1O | inactive | 
CCCCCCCCCCCOC(=O)c1ccccc1C(=O)OCCCCCCCCCCC | inactive | 
N#CC(Br)Br |  | -4.51%

Compound | Potency | activity change, negative = cytotoxicity
CCC(CC)Nc1c([N+](=O)[O-])cc(C)c(C)c1[N+](=O)[O-] | inactive | 
CC(C)(C)OOC(C)(C)C | inactive | 
CCOC(=O)c1ccccc1S(=O)(=O)NC(=O)Nc1nc(Cl)cc(OC)n1 |  | -0.591%
Cc1cnc(C2=NC(C)(C(C)C)C(=O)N2)c(C(=O)O)c1 (stereo not given) |  | 1.29%
CCC(C)c1cc(C(C)(C)C)cc(-n2nc3ccccc3n2)c1O (stereo not given) |  | -6.96% [at 42.5 µM]
Cc1ccc([N+](=O)[O-])cc1 | inactive | 
O=c1n(Cl)c(=O)n(Cl)c(=O)n1Cl | inactive | 
COP(=S)(OC)SCn1nnc2ccccc2c1=O | inactive | 
Cc1nnc2n1-c1sc(CCC(=O)N3CCOCC3)cc1C(c1ccccc1Cl)=NC2 |  | 2.94% [at 42.5 µM]
CCOS(=O)(=O)OCC | inactive | 
Cc1ccccc1N | inactive | 
O=C(O)C(F)(F)C(F)(F)C(F)(F)C(F)(F)C(F)(F)F |  | 2.02%
c1ccc(Nc2ccc(Nc3ccccc3)cc2)cc1 |  | -7.89%
COC(=O)N(C(=O)N1CO[C@@]2(C(=O)OC)Cc3cc(Cl)ccc3C2=N1)c1ccc(OC(F)(F)F)cc1 |  | 5.36%
Cc1cc(C)c(C2=C(OC(=O)CC(C)(C)C)C3(CCCC3)OC2=O)c(C)c1 |  | 2.72%
CCOP(=O)(Sc1ccccc1)Sc1ccccc1 |  | -20.8%
CCN(CC)C(=O)SCc1ccc(Cl)cc1 | inactive | 
CC(C)(C)C(O)/C(=C\c1ccc(Cl)cc1Cl)n1cncn1 (stereo not given) |  | -18%
CCCC[N+](=O)[O-] |  | 0.42%
O=c1[nH]oc2c1CCNC2 |  | 5.26% [at 42.5 µM]
